PubChem BioAssay (NCATS)
Results filed as inconclusive are left out. Entries that show only a call come without a potency. Active and inactive are the calls of the source. Unless noted, calls follow the shape of the dose curve; as a rule, active = well fitted curve in the direction sought with a large enough effect; inconclusive = small, poorly fitted or top-dose-only effect, or another doubt; inactive = no such curve, though single readings can be large; an effect the other way counts as inactive or inconclusive.

What was measured:
[1] = qHTS Assay for Lipid Storage Modulators (AID 1519; calls by dose curve); settings: Drosophila S3 cells, BODIPY lipid droplet/cell ratio, laser cytometry, cells loaded with oleic acid
Outline: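 Cells seeded at 5,000 per well were treated with compounds over a concentration series and loaded with oleic acid (400 uM, as added). Lipid droplet fluorescence (488 nm excitation, 500-530 nm channel) was read by laser-scanning cytometry and normalized to 20 uM Triacsin C.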

[2] = molecular target: DNA repair nuclease/redox regulator APEX1 (Homo sapiens) (UniProt P27695); test: qHTS Validation Assay for Inhibitors of the Human Apurinic/apyrimidinic Endonuclease 1 (APE1) (AID 1705;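 also: TAMRA fluorescence gain over two minutes as APE1 cuts a quenched THF abasic duplex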); settings: purified APE1 endonuclease activity, fluorescence, titration; series mostly up to 57.1 µM
Outline: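 Human APE1 was preincubated with compound for 15 min at room temperature, then 50 nM (final) THF-abasic double-stranded DNA substrate bearing 5'-TAMRA and 3'-BHQ-2 was added. Incision-driven fluorescence rise (ex 525/em 598 nm) was read kinetically.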

[3] = Counterscreen for APE1 Inhibitors: Fluorescent Dye Displacement Validation Assay (AID 1707); settings: fluorescent dye displacement from DNA; series mostly up to 57.1 µM
Outline: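 Thiazole Orange (250 nM) bound to 50 nM TAMRA-labelled dsDNA with tetrahydrofuran abasic site; displacement by DNA-binding compounds lowers fluorescence. Buffer 50 mM Tris-HCl pH 7.5, 50 mM NaCl, 2 mM MgCl2, 0.01% Tween-20; endpoint read at 480/540 nm.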

[4] = qHTS for differential inhibitors of proliferation of Plasmodium falciparum line 7G8 (AID 1815); settings: Plasmodium falciparum 7G8 proliferation inhibition; series mostly up to 28.7 µM;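 also: parasite growth measured after three days of incubation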; also: potency is read from the fitted curve at half-maximal effect
[5] = qHTS for differential inhibitors of proliferation of Plasmodium falciparum line GB4 (AID 1816); settings: Potency: Plasmodium falciparum GB4 proliferation inhibition; series mostly up to 28.7 µM;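 also: potency is read from the fitted curve at half-maximal effect; parasite growth measured after 72 h incubation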
[6] = qHTS for differential inhibitors of proliferation of Plasmodium falciparum line D10 (AID 1877); settings: series mostly up to 28.7 µM;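 also: parasites grown with compound for 72 h before DNA staining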; also: potency is read from the fitted curve at half-maximal effect
[7] = qHTS for differential inhibitors of proliferation of Plasmodium falciparum line Dd2 (AID 1882); settings: Potency: Plasmodium falciparum Dd2 proliferation inhibition; series mostly up to 28.7 µM; also: nearly all actives have a fitted effect of over 65% in size; also: potency is read from the fitted curve at half-maximal effect
Outline: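 Dd2-infected erythrocytes (0.3% parasitemia, 2.5% hematocrit final) incubated with compound 72 h at 37 C, 5% CO2; lysed with saponin/Triton buffer containing SYBR Green I, incubated overnight in the dark, then read by fluorescence (485/535 nm). Normalized to 0.29 uM artemisinin and DMSO.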

[8] = qHTS for differential inhibitors of proliferation of Plasmodium falciparum line W2 (AID 1883); settings: Potency: Plasmodium falciparum W2 proliferation inhibition; series mostly up to 28.7 µM;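 also: potency is read from the fitted curve at half-maximal effect; parasites grown with compound for 72 h before lysis and staining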
[9] = molecular target: Alpha-galactosidase (Coffea arabica) (UniProt Q42656); test: Counterscreen for Glucocerebrosidase Inhibitors: qHTS Assay for Coffee Bean alpha-Galactosidase at pH 5.9 (AID 998); settings: coffee bean alpha-galactosidase enzyme assay; series mostly up to 76.9 µM
Outline: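 Green coffee bean enzyme (2 nM) with 4-methylumbelliferyl alpha-D-galactopyranoside (80 uM) in 50 mM citric acid, 0.005% Tween-20, pH 5.9, 20 min at room temperature; compounds 0.7 nM–77 uM. Stopped at pH 10, fluorescence Ex365/Em440; Hill-fit AC50.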

[10] = molecular target: Alpha-galactosidase A (Homo sapiens) (UniProt P06280); test: Counterscreen for Glucocerebrosidase Inhibitors: qHTS Assay for Human alpha-Galactosidase at pH 4.5 (AID 992); settings: purified enzyme, fluorogenic substrate; series mostly up to 76.9 µM
Outline: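 Human enzyme (2 nM) with 80 uM 4-methylumbelliferyl alpha-D-galactopyranoside in 50 mM citric acid, 0.005% Tween-20, pH 4.5, 20 min at room temperature. Compounds 0.7 nM–77 uM; fluorescence Ex 365/Em 440 after pH 10 stop; AC50 from Hill fits.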

[11] = molecular target: alpha-glucosidase (Oryza sativa, rice) (UniProt Q653V4); test: Counterscreen for Glucocerebrosidase Inhibitors: qHTS Assay for Rice alpha-Glucosidase at pH 5.0 (AID 997); settings: rice alpha-glucosidase enzyme activity; series mostly up to 76.9 µM
Outline: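 Rice alpha-glucosidase (4 nM final) with 400 uM 4-methylumbelliferyl-alpha-D-glucopyranoside in citrate buffer pH 5.0, 20 min at room temperature, stopped at pH 10; fluorescence 365/440 nm, compounds 0.7 nM–77 uM, AC50 from Hill fits.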

[12] = Cell Viability - LYMP1-002 - Assay at 24 hr (AID 993); settings: LYMP1-002 lymphoblastoid cells viability; series mostly up to 92.2 µM; also: potency is read from the fitted curve at half-maximal effect
Outline: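 Cells plated 2500/well, 5 hr 37 C; compounds added, 24 hr 37 C; CellTiter-Glo added, 30 min RT; luminescence read. Tetraoctylammonium bromide positive control. Hill-equation AC50.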

[13] = Cell Viability - LYMP1-002 - Assay at 40 hr (AID 994); settings: LYMP1-002 lymphoblastoid cell viability; series mostly up to 92.2 µM; also: nearly all actives have a fitted effect of over 60% in size; also: potency is read from the fitted curve at half-maximal effect
Outline: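 Luminescent ATP signal served as the viability readout, with decreases taken as toxicity. Cells were treated with compounds across a concentration range for 40 hours at 37 C, and AC50 values came from standard Hill modeling.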

[14] = qHTS for differential inhibitors of proliferation of Plasmodium falciparum line 3D7 (AID 1876); also: potency is read from the fitted curve at half-maximal effect; settings: P. falciparum 3D7 proliferation inhibition; series mostly up to 28.7 µM
[15] = qHTS for differential inhibitors of proliferation of Plasmodium falciparum line HB3 (AID 1886); settings: Potency: Plasmodium falciparum HB3 proliferation inhibition; series mostly up to 28.7 µM;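 also: parasites grown with compound for 72 h before SYBR Green readout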; also: potency is read from the fitted curve at half-maximal effect
[16] = molecular target: Endonuclease 4 (Escherichia coli (strain K12)) (UniProt P0A6C1); test: Counterscreen for APE1 Inhibitors: qHTS Validation Assay for Inhibitors of Endonuclease IV (AID 1708); settings: E. coli endonuclease IV, DNA cleavage fluorescence; series mostly up to 57.1 µM
Outline: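 E. coli EndoIV at 2 nM final, preincubated 15 min at room temperature with compound, then 50 nM TAMRA/BHQ-2 THF abasic-site duplex added. Buffer: 50 mM Tris-HCl pH 7.5, 50 mM NaCl, 2 mM MgCl2, 1 mM DTT, 0.01% Tween-20. Kinetic fluorescence increase, third minus first read.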

[17] = qHTS Assay for Identification of Small Molecule Inducers of Hypoxia Response (AID 2120; active = well fitted curve in the direction sought with a large enough effect in the signal ratio, with a control signal flat, not every such curve was filed as active; the % refers to the signal ratio); settings: hypoxia response reporter cells, beta-lactamase ratio readout; series mostly up to 104 µM
Outline: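 ME-180 HRE-bla cells plated in Opti-MEM/0.5% dialyzed FBS, rested 4-5 h, then dosed with compound titrations by pin tool. After 17 h at 37 degrees C, CCF4 dye loaded 2.5 h at RT; 460/530 nm ratio gave %Activity and AC50.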

[18] = Cell Viability - LYMP2-026 (AID 989); settings: LYMP2-026 lymphoblastoid cell viability, qHTS; series mostly up to 92.2 µM;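 also: cells exposed to compound for 24 h at 37 °C; nearly all actives have a fitted effect of over 50% in size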
Outline: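 Luminescent ATP signal (CellTiter-Glo, 30 min room temperature) measures viable lymphoblastoid cells after 24 hr compound treatment at 37 C. Decreased ATP reflects acute toxicity; AC50 values come from Hill-equation modeling.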

[19] = measured here: cell count channel max response
[20] = measured here: lipid channel max response

Chain of DNA repair nuclease/redox regulator APEX1 (Homo sapiens) (P27695 whole entry, looked up): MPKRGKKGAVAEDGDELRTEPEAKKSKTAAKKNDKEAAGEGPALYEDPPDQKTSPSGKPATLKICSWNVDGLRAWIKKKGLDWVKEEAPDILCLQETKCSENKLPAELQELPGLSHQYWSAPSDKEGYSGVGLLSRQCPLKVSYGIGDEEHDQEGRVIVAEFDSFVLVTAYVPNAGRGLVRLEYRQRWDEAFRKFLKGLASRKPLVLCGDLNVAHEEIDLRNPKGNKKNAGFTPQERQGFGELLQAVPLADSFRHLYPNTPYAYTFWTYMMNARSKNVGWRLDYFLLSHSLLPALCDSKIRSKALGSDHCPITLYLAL
Chain of Alpha-galactosidase A (Homo sapiens) (P06280 whole entry, looked up): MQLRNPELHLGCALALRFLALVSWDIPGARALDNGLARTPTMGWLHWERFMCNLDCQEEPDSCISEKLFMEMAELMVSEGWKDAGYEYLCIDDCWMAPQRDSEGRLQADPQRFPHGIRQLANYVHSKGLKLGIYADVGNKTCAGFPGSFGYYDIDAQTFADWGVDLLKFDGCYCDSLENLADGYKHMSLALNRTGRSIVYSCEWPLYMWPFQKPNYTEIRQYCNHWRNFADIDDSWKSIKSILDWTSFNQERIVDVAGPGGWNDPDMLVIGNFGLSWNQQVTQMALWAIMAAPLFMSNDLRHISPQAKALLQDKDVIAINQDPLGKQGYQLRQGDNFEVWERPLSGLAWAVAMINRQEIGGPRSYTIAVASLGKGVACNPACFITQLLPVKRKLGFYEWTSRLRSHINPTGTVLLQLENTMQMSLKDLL
Chain of Alpha-galactosidase (Coffea arabica) (Q42656 whole entry, looked up): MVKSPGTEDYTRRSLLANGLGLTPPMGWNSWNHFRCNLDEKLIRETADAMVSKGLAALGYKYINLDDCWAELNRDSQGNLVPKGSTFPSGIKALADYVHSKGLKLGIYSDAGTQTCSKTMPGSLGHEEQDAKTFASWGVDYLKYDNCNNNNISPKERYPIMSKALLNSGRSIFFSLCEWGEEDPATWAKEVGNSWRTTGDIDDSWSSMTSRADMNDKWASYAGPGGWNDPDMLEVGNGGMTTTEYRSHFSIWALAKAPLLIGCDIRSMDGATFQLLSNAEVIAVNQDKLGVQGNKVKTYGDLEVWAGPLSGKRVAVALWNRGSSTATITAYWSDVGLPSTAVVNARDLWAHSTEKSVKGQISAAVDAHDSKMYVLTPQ

CC(CCc1ccccc1)NC(C)C(O)c1ccc(O)cc1 (stereo not drawn)
activity change, negative = inhibition ([1]; at 57.5 µM (top of the series)): 1.71% (inactive) | max response [1, 19]: -1.34% | max response [1, 20]: 0.25% | outcome [2]: inactive | Potency [3]: inactive | Potency [4]: 7.94 µM (active) | Potency [5]: 3.16 µM (active) | Potency [6]: inactive | Potency [7]: 5.01 µM (active) | Potency [8]: 2.51 µM (active)

COc1ccc(Cc2nccc3cc(OC)c(OC)cc23)cc1OC
outcome [9]: inactive | outcome [2]: inactive | Potency [3]: inactive | Potency [4]: inactive | Potency [7]: inactive

N[C@@H]1C[C@H]1c1ccccc1
outcome [10]: inactive | outcome [11]: inactive | outcome [9]: inactive

Clc1ccc(COC(Cn2ccnc2)c2ccc(Cl)cc2Cl)cc1 (stereo not drawn)
Potency [12]: inactive | Potency [13]: 50.1 µM (active) | activity change, negative = inhibition ([1]; at 57.5 µM (top of the series)): -5.83% (inactive) | max response [1, 19]: -16.9% | max response [1, 20]: -20.8%

CN1CCN(C2=Nc3cc(Cl)ccc3Nc3ccccc32)CC1
outcome [9]: inactive | activity change, negative = inhibition ([1]; at 25.7 µM (top of the series)): 0.266% (inactive) | max response [1, 19]: -21% | max response [1, 20]: -18.6%

O=c1[nH]c2ccccc2n1C1CCN(CCCC(c2ccc(F)cc2)c2ccc(F)cc2)CC1
outcome [10]: inactive | outcome [11]: inactive | outcome [9]: inactive | Potency [3]: inactive | Potency [4]: 3.98 µM (active) | Potency [5]: 8.91 µM (active) | Potency [14]: 3.16 µM (active) | Potency [6]: 7.08 µM (active) | Potency [7]: 10 µM (active) | Potency [8]: 2.82 µM (active) | Potency [15]: 5.62 µM (active)

O=c1[nH]cc(F)c(=O)[nH]1
outcome [9]: inactive | Potency [4]: 7.08 µM (active) | Potency [5]: 7.94 µM (active) | Potency [14]: 4.47 µM (active) | Potency [6]: 4.47 µM (active) | Potency [8]: 7.94 µM (active) | Potency [15]: 5.01 µM (active)

CN1CCN(CCCN2c3ccccc3Sc3ccc(C(F)(F)F)cc32)CC1
outcome [9]: inactive

CC[N+](CC)(CC)CC
outcome [9]: inactive | outcome [2]: inactive | Potency [3]: inactive | Potency [14]: 11.2 µM (active) | Potency [6]: 11.2 µM (active) | Potency [7]: inactive

Clc1cccc(N2CCNCC2)c1
outcome [10]: inactive | outcome [11]: inactive | outcome [9]: inactive | outcome [2]: inactive | Potency [3]: inactive | outcome [16]: inactive | Potency [5]: 12.6 µM (active) | Potency [14]: inactive | Potency [6]: inactive | Potency [8]: 6.31 µM (active) | Potency [15]: inactive

CC(=O)Oc1ccccc1C(=O)Nc1ncc([N+](=O)[O-])s1
Potency [12]: 39.8 µM (active) | Potency [13]: 39.8 µM (active)

C[C@]12C/C(=C/O)C(=O)C[C@@H]1CC[C@@H]1[C@@H]2CC[C@@]2(C)[C@H]1CC[C@]2(C)O
outcome [17]: inactive

CCOP(=S)(OCC)Oc1cc(C)nc(C(C)C)n1
outcome [18]: inactive | Potency [12]: inactive | Potency [13]: inactive | outcome [17]: inactive

COC[C@H]1OC(=O)c2coc3c2[C@@]1(C)C1=C(C3=O)C2CCC(=O)[C@@]2(C)C[C@H]1OC(C)=O (stereo partly drawn)
outcome [2]: inactive | Potency [3]: inactive | Potency [14]: 12.6 µM (active) | Potency [6]: inactive | Potency [7]: 11.2 µM (active) | Potency [8]: 11.2 µM (active)

N[C@@H](Cc1ccc(N(CCCl)CCCl)cc1)C(=O)O
Potency [12]: inactive | Potency [13]: inactive
